Test results reported in PubChem BioAssay (EPA / NIEHS).
Results filed as inconclusive are left out. Active and inactive are the calls of the source. Rule for the calls, unless noted: active = hit-call score of the fitted dose curve at least 0.9, where 1 is the maximum; inactive = score below 0.9.

Experiments:
[1] = ATG_PBREM_CIS: Attagene CIS-FACTORIAL HepG2 Assay for human Phenobarbital-responsive Enhancer Module (PBREM) (AID 2282955); conditions: HepG2 PBREM cis-reporter, Attagene multiplexed transcription; actives raise or lower the signal
Procedure, shortened: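 HepG2 cells transiently transfected with multiple cis-regulated reporter transcription units; endogenous factor activity at the PBREM element measured as reporter mRNA 24 h after dosing, via RT-PCR and capillary electrophoresis of fluorescent fragments; bidirectional fitting versus DMSO.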

[2] = target: Paired box protein Pax-6 (Homo sapiens) (UniProt P26367); experiment: ATG_Pax6_CIS: Attagene CIS-FACTORIAL HepG2 Assay for human Paired Box 6 (PAX6) (AID 2282956); conditions: HepG2 CIS-FACTORIAL PAX6 reporter transcription, RNA readout; actives raise or lower the signal
Chain of Paired box protein Pax-6 (Homo sapiens) (P26367 whole entry, looked up): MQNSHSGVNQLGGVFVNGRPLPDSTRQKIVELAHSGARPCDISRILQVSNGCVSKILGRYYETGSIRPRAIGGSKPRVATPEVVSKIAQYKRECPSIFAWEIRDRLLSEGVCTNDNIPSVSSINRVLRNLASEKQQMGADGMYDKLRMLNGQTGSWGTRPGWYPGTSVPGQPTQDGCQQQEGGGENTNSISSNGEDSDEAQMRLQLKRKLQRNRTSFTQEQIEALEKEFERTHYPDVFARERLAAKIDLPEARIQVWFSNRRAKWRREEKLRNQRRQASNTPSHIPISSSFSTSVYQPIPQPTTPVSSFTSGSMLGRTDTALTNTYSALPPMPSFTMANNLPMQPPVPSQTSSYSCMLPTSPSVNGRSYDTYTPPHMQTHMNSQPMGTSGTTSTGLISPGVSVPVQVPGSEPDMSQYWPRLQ
Procedure, shortened: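 Transient MRTU transfection of HepG2 → compound exposure 24 h → TriZol RNA, oligo(dT) RT → PCR, 6-FAM primer extension, HpaI cut → capillary electrophoresis; activity fitted both directions against DMSO.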

[3] = ATG_PXRE_CIS: Attagene CIS-FACTORIAL HepG2 Assay for human Pregnane X Receptor Element (PXRE) (AID 2282957); conditions: HepG2 Attagene CIS-FACTORIAL PXRE reporter, mRNA; actives raise or lower the signal
Procedure, shortened: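 Transfect HepG2 with MRTUs (cis promoter elements); dose chemical, incubate 24 h; isolate RNA, RT with oligo(dT), PCR, 6-FAM label, HpaI cut, CE. Gain/loss fit vs DMSO.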

[4] = ATG_PPRE_CIS: Attagene CIS-FACTORIAL HepG2 Assay for human Peroxisome Proliferator-activated Response Element (PPRE) (AID 2282958); conditions: HepG2 PPRE cis-element reporter, Attagene transcription factor profiling; actives raise or lower the signal
Procedure, shortened: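 HepG2 cells transiently transfected with multiplexed cis-element reporter units measure endogenous transcription factor activity. After 24 h compound exposure, reporter mRNA is quantified by RT-PCR, 6-FAM labeling, HpaI digestion and capillary electrophoresis; bidirectional fits are made against DMSO baseline.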

[5] = ATG_RORE_CIS: Attagene CIS-FACTORIAL HepG2 Assay for human RAR-related Orphan Receptor Element (RORE) (AID 2282959); conditions: HepG2 Attagene cis-factorial RORE reporter, mRNA; actives raise or lower the signal
Procedure, shortened: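 HepG2 cells transiently transfected with multiple cis-element reporter transcription units, exposed to chemical for 24 h. Reporter mRNA quantified by RT-PCR, 6-FAM primer-extension labeling, HpaI digestion and capillary electrophoresis; bidirectional fit versus DMSO baseline.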

[6] = ATG_Sox_CIS: Attagene CIS-FACTORIAL HepG2 Assay for human SRY-box transcription factor (SOX) (AID 2282960); conditions: HepG2 Attagene cis-factorial SOX reporter, mRNA; actives raise or lower the signal
Procedure, shortened: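 HepG2 cells transiently transfected with cis-element-driven multiple reporter transcription units, dosed 24 h; reporter mRNA measured by RT-PCR, FAM labelling, HpaI digestion and capillary electrophoresis. Bidirectional fit versus DMSO baseline.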

[7] = target: Transcription factor Sp1 (Homo sapiens) (UniProt P08047); experiment: ATG_Sp1_CIS: Attagene CIS-FACTORIAL HepG2 Assay for human Specificity Protein 1 (Sp1) (AID 2282961); conditions: HepG2 Sp1 cis-reporter transcription, actives raise or lower the signal
Chain of Transcription factor Sp1 (Homo sapiens) (P08047 whole entry, looked up): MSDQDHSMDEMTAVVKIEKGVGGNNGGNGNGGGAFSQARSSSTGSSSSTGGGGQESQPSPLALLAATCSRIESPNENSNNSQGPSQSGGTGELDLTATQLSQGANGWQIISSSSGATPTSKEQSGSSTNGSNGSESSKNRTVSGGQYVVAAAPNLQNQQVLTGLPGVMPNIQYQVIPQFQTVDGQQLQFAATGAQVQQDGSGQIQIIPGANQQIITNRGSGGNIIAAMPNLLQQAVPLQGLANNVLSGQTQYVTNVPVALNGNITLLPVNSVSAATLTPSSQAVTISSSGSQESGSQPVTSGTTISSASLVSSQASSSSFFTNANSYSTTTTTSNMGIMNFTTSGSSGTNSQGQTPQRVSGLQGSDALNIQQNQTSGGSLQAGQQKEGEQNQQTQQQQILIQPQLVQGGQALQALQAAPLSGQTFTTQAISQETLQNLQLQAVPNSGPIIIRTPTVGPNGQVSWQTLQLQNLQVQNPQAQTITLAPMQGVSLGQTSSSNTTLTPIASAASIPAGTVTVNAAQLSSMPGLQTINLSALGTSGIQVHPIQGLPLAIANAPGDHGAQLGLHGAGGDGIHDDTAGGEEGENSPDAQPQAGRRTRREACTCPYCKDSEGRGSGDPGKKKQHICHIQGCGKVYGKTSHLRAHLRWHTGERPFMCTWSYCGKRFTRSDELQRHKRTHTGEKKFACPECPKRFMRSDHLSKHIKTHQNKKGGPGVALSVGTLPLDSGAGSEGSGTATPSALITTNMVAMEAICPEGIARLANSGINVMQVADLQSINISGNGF
Procedure, shortened: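 HepG2 cells transiently transfected with multiple reporter transcription units driven by cis-regulatory elements; Sp1-responsive reporter mRNA measured 24 h after dosing by RT-PCR and capillary electrophoresis fluorescence, fitted bidirectionally against DMSO baseline.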

[8] = ATG_SREBP_CIS: Attagene CIS-FACTORIAL HepG2 Assay for human Sterol Regulatory Element Binding (SREBP) (AID 2282962); conditions: HepG2 Attagene cis-factorial SREBP reporter, mRNA; actives raise or lower the signal
Procedure, shortened: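 Transfected HepG2 (cis-regulated reporter library, endogenous TFs) → compound 24 h → total RNA → oligo(dT) RT → reporter-specific PCR → FAM primer extension, HpaI cut → CE fluorescence. Fit bidirectional vs DMSO.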

[9] = target: Signal transducer and activator of transcription 3 (Homo sapiens) (UniProt P40763); experiment: ATG_STAT3_CIS: Attagene CIS-FACTORIAL HepG2 Assay for human Signal Transducer and Activator of Transcription 3 (STAT3) (AID 2282963); conditions: HepG2, Attagene cis-factorial STAT3 reporter transcription; actives raise or lower the signal
Chain of Signal transducer and activator of transcription 3 (Homo sapiens) (P40763 whole entry, looked up): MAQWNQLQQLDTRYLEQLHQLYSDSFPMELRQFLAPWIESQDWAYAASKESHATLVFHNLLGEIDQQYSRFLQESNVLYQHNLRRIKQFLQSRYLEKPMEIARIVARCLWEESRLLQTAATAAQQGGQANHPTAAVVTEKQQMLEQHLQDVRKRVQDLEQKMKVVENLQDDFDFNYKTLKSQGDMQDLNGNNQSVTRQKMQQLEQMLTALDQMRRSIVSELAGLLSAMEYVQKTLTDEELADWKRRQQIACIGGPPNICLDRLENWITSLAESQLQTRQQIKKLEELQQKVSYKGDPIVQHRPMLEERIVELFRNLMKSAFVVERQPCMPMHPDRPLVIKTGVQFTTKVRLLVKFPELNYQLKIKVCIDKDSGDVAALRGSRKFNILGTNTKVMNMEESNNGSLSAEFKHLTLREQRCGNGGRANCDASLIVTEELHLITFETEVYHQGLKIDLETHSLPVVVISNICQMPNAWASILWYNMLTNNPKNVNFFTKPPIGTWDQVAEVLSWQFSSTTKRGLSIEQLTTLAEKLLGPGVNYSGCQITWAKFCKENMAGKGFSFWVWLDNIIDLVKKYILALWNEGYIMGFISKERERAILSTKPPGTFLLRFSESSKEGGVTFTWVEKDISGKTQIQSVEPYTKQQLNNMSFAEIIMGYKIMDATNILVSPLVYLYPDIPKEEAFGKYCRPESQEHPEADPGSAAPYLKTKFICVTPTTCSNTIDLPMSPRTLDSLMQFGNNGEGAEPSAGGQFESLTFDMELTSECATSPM
Procedure, shortened: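 HepG2 cells transiently transfected with cis-element-driven multiple reporter transcription units; after 24 h chemical exposure, reporter mRNA measured by RT-PCR, 6-FAM primer-extension labelling, HpaI digestion and capillary electrophoresis. Bidirectional fitting versus DMSO baseline.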

[10] = ATG_TA_CIS: Attagene CIS-FACTORIAL HepG2 Assay for human TA Basal Promoter (AID 2282964); conditions: HepG2 Attagene CIS-factorial TA basal promoter reporter; actives raise or lower the signal
Procedure, shortened: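 Read-out: fluorescent reporter-transcript fragments resolved by capillary electrophoresis after RT-PCR and HpaI digestion. Source: HepG2 cells carrying transiently transfected multi-reporter cis constructs, treated 24 h. Endpoint fitted bidirectionally relative to DMSO.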

[11] = ATG_TCF_b_cat_CIS: Attagene CIS-FACTORIAL HepG2 Assay for human T-Cell-Factor with beta-catenin (TCF/b-cat) (AID 2282965); conditions: HepG2 TCF/beta-catenin cis-reporter transcription, actives raise or lower the signal
Procedure, shortened: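 Using capillary electrophoresis as the read-out, labelled reporter cDNA fragments from transiently transfected HepG2 were sized and quantified. Exposure lasted 24 hours; activity in either direction was referenced to DMSO.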

[12] = ATG_TAL_CIS: Attagene CIS-FACTORIAL HepG2 Assay for human TAL Basal Promoter (AID 2282966); conditions: HepG2 Attagene cis-factorial TAL promoter reporter; actives raise or lower the signal;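 note: background control endpoint measuring basal TAL promoter reporter mRNA not a specific factor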
Procedure, shortened: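 Fluorescence of labelled reporter cDNA fragments, resolved by capillary electrophoresis, gave the readout. Human HepG2 liver cells carried transiently transfected cis-element reporter units and were treated for 24 hours; activity was fitted bidirectionally against DMSO.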

[13] = ATG_TGFb_CIS: Attagene CIS-FACTORIAL HepG2 Assay for human Transforming Growth Factor (TGF) (AID 2282967); conditions: HepG2 Attagene CIS TGFb reporter, mRNA transcription; actives raise or lower the signal
Procedure, shortened: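 Transient MRTU transfection of HepG2 (FuGene 6). Dose 24 h. TriZol RNA, oligo(dT) RT, PCR, 6-FAM primer extension, HpaI cut, CE. Bidirectional fit, DMSO = baseline.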

[14] = target: Nuclear receptor subfamily 1 group I member 3 (Homo sapiens) (UniProt Q14994); experiment: ATG_CAR_TRANS: Attagene TRANS-FACTORIAL HepG2 Assay for human Constitutive Androstane Receptor (CAR) (AID 2282969; active = hit-call score of the fitted dose curve at least 0.9, where 1 is the maximum;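 note: activators raise reporter mRNA above DMSO so AC50 marks induction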); conditions: HepG2 Attagene TRANS-FACTORIAL CAR reporter
Chain of Nuclear receptor subfamily 1 group I member 3 (Homo sapiens) (Q14994 whole entry, looked up, the tested form may be a part): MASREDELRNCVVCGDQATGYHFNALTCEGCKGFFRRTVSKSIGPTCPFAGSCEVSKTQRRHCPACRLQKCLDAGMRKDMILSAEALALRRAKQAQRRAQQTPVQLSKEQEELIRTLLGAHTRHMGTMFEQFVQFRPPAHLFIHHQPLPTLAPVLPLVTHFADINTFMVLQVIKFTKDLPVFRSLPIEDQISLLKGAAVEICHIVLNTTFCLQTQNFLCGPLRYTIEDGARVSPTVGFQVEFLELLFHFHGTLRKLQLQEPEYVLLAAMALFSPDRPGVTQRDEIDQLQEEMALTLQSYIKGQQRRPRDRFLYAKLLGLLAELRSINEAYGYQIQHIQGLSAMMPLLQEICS
Procedure, shortened: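 HepG2 cells transiently transfected with multiplexed GAL4-UAS reporter units expressing chimeric NR-Gal4 proteins; compound exposure 24 h. Reporter mRNA measured by RT-PCR, 6-FAM labelling, HpaI digestion and capillary electrophoresis; gain-of-signal fitted against DMSO baseline.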

[15] = target: Estrogen receptor (Homo sapiens) (UniProt P03372); experiment: ATG_ERa_TRANS: Attagene TRANS-FACTORIAL HepG2 Assay for human Estrogen Receptor alpha (ERa) (AID 2282970; active = hit-call score of the fitted dose curve at least 0.9, where 1 is the maximum); conditions: HepG2 Attagene TRANS ERa GAL4 reporter, mRNA
Chain of Estrogen receptor (Homo sapiens) (P03372 whole entry, looked up, the tested form may be a part): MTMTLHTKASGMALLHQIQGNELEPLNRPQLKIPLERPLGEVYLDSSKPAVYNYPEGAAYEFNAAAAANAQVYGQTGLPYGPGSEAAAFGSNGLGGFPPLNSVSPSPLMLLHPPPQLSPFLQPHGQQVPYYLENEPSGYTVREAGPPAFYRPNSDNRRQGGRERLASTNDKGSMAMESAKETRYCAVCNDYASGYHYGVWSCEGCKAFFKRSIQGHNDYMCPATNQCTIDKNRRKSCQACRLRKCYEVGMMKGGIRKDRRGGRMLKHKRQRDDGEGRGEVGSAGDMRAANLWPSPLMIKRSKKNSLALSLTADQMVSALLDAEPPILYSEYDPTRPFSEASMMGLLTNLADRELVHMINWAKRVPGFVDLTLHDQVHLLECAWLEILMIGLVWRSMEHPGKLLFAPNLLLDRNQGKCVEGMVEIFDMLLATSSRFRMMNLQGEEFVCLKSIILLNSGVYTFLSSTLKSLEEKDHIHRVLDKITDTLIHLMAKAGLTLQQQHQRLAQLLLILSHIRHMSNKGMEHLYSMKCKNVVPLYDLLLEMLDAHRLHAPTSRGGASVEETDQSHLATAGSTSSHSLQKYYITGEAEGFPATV
Procedure, shortened: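 Human liver HepG2, transient transfection of multiple GAL4-UAS reporter units; TRANS format (exogenous NR-Gal4 chimera). 24 h dosing. Readout: reporter mRNA, RT-PCR, 6-FAM primer extension, HpaI digest, capillary electrophoresis. Positive direction vs DMSO.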

[16] = target: X-box-binding protein 1 (Homo sapiens) (UniProt P17861); experiment: ATG_Xbp1_CIS: Attagene CIS-FACTORIAL HepG2 Assay for human X-box Binding Protein 1 (XBP1) (AID 2282972); conditions: HepG2 XBP1 cis-element reporter, Attagene multiplex; actives raise or lower the signal
Chain of X-box-binding protein 1 (Homo sapiens) (P17861 whole entry, looked up): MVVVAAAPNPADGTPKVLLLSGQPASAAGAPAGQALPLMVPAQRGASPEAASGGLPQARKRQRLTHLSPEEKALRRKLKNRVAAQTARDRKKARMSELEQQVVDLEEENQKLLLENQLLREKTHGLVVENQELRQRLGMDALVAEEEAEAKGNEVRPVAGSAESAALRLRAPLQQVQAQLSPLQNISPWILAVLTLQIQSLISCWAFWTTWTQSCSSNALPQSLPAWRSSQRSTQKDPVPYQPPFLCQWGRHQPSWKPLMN
Procedure, shortened: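 HepG2, transient MRTU transfection (cis-promoter driven), 24 h compound exposure. Total RNA → oligo(dT) RT → PCR → 6-FAM labeling → HpaI cut → CE. Bidirectional fit vs DMSO.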

[17] = ATG_M_19_TRANS: Attagene TRANS-FACTORIAL HepG2 Assay for M19 Transcription Factor (Internal Marker) (AID 2282974; active = hit-call score of the fitted dose curve at least 0.9, where 1 is the maximum); conditions: HepG2 Attagene TRANS-FACTORIAL M19 internal marker reporter
Procedure, shortened: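 HepG2 cells transiently transfected with multiple GAL4-UAS reporter transcription units were exposed to chemicals for 24 h. Reporter mRNA was read by RT-PCR, 6-FAM primer extension, HpaI digestion and capillary electrophoresis; gain of signal fitted relative to DMSO.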

[18] = ATG_VDRE_CIS: Attagene CIS-FACTORIAL HepG2 Assay for human Vitamin D Receptor Element (VDRE) (AID 2282968); conditions: HepG2 VDRE cis-reporter transcription, actives raise or lower the signal
Procedure, shortened: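 HepG2 cells transiently transfected with cis-element reporter units, dosed 24 h; reporter mRNA measured by RT-PCR, 6-FAM labeling, HpaI digestion and capillary electrophoresis. Activity fitted bidirectionally against DMSO baseline.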

[19] = target: Steroid hormone receptor ERR1 (Homo sapiens) (UniProt P11474); experiment: ATG_ERRa_TRANS: Attagene TRANS-FACTORIAL HepG2 Assay for human Estrogen-Related Receptor alpha (ERRa) (AID 2282971; active = hit-call score of the fitted dose curve at least 0.9, where 1 is the maximum); conditions: HepG2 Attagene TRANS reporter, ERRa transactivation
Chain of Steroid hormone receptor ERR1 (Homo sapiens) (P11474 whole entry, looked up, the tested form may be a part): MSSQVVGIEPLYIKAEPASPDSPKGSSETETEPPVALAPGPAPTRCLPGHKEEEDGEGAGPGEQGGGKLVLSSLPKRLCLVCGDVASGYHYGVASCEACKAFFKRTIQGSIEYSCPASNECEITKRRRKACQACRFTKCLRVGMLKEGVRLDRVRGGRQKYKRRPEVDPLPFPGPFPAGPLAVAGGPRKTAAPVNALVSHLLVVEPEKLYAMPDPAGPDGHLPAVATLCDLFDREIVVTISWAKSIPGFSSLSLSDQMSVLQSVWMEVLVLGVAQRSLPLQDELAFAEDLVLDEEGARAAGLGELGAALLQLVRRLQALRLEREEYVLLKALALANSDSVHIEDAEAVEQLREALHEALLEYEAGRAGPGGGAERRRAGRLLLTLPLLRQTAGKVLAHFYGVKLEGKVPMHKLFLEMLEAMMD
Procedure, shortened: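 Reporter transcript induction was quantified by RT-PCR and capillary electrophoresis of FAM-labelled, HpaI-cut products after 24 h treatment of HepG2 cells carrying transiently transfected GAL4-UAS reporter units and an exogenous ERRa-Gal4 fusion; activity scored as increase over DMSO.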

[20] = ATG_GAL4_TRANS: Attagene TRANS-FACTORIAL HepG2 Assay for GAL4 (Internal Marker) (AID 2282976; active = hit-call score of the fitted dose curve at least 0.9, where 1 is the maximum); conditions: HepG2 Attagene TRANS GAL4 internal marker reporter
Procedure, shortened: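 First, HepG2 cells were transfected with reporter units under GAL4-UAS control. Next, they were treated with chemical for 24 h. Finally, RNA was reverse-transcribed, PCR-amplified, FAM-labelled and resolved by capillary electrophoresis, with induction scored against DMSO.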

Measured: AC50

C=C1CC[C@H]2O[C@]2(C)CC[C@@H]2[C@@H]1CC2(C)C
not listed: [18] | [19] | [20]
inactive: all other assays above

Cc1cccc(O)c1
not listed: [17] | [18] | [19] | [20]
inactive: all other assays above

CC(C)COC(=O)c1ccccc1
not listed: [14] | [17] | [19] | [20]
inactive: all other assays above

CC1COC(=O)O1 (configuration not stated)
active: [3] 40.3 µM | [16] 10.3 nM
not listed: [15] | [17]
inactive: all other assays above
